CYP2C19 activ – cytochrome P450 2C19 (human) activation; P33261; recombinant CYP2C19, luciferin-H EGE luminescence; active compounds read high; 0 = fully inhibited enzyme, 1 = untreated enzyme; activation factor at 5 µM; 96,000 tested, under 10 active;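 active = activation factor of at least 2 at 5 µM in the primary screen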;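 note: 0 = wells with 2.5 mM tranylcypromine and 1 = vehicle-only wells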
Target sequence (P33261 whole entry, looked up): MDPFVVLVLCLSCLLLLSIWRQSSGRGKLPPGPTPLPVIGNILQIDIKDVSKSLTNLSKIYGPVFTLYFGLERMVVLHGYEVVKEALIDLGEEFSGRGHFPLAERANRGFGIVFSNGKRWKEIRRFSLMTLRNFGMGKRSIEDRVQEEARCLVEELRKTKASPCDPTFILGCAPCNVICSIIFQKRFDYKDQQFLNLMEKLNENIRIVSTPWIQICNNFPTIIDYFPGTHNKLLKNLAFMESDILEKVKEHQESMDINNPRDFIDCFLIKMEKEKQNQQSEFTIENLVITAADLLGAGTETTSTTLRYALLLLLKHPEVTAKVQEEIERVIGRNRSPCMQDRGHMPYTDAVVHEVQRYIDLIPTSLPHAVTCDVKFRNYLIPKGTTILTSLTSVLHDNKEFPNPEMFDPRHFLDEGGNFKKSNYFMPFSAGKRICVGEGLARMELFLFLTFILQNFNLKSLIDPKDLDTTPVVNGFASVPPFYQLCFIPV
PostGolgi yeast – growth inhibition of a yeast mutant, post-Golgi transport screen; post-Golgi transport phenotypic cell assay; inhibition, % at 10 µM; 98,000 tested, 0.9% active;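 note: yeast cells grown in 1536-well plates; yeast grown about 18 h at 30C before absorbance read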
CYP2C9 inhib – blocks human cytochrome P450 2C9; P11712; CYP2C9 Supersomes, luciferin-H conversion, luminescence; inhibition, % at 5 µM; 96,000 tested, 20% active; AID 777;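 active = blocking of liver enzyme CYP2C9 beyond about 50% at 5 µM, limit read from the data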
PostGolgi ctrl – growth of the yeast control strain, post-Golgi counter-screen | efflux-deficient yeast background strain, growth absorbance A615, 16 h | inhibition, % at 10 µM | 98,000 tested, 5% active | AID 738
CYP2C19 inhib – human CYP2C19 inhibition; inhibition, % at 5 µM; 96,000 tested, 21% active; CYP2C19 Supersomes, luciferin-H EGE luminescence, 30 min;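 active = CYP2C19 inhibition above a set limit at 5 µM in the primary screen, cut at about 50% in these data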;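 note: plate controls were negative control wells for no effect and 2.5 mM tranylcypromine positive control for full effect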
CYP2C9 act – increases human cytochrome P450 2C9 activity; P11712; recombinant CYP2C9, luciferin-H conversion, luminescence; active compounds read high; factor 1 = untreated enzyme, 0 = blocked; activation factor at 5 µM; 96,000 tested, 1.4% active;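 active = activation factor of 2 or more for CYP2C9 at a 5 µM dose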;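 note: 0 = sulfaphenazole-blocked wells and 1 = vehicle-only wells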
Active calls of the source: *; nt = no result shown. Most compounds without a hit are left out; they make up all but 32% or so of the library. Cut-off read from the data, not from the text of the source, unless noted: active = inhibition above about 30%; inactive = the rest.

SMILES	CYP2C19 activ	PostGolgi yeast	CYP2C9 inhib	PostGolgi ctrl	CYP2C19 inhib	CYP2C9 act
COc1cccc(/C=N/N2C(=O)C3C4c5ccccc5C(c5ccccc54)C3C2=O)c1OC (stereo unspecified)	1	1.4	10.9	20.5	0.4	0.9
COc1ccc(S(=O)(=O)N2Cc3ccccc3CC2C(=O)Nc2nccs2)cc1 (stereo unspecified)	0.1	-4.0	nt	36.5*	92.9*	nt
CCOC(=O)c1[nH]c2ccc(Br)cc2c1NC(=O)CCN1CCCCC1	0.9	-7.8	19.2	24.4	9.2	0.8
CCCc1cc(=O)[nH]c(SCC(=O)N(CC)Cc2ccccc2)n1	0.9	22.2	22.5	-6.8	12.5	0.8
O=C(Nc1ccon1)c1cccc(C(F)(F)F)c1	0.6	5.0	2.4	14.3	38.9	1
Cc1ccc(-n2c(CSc3nc(C)cc(C)n3)nnc2SCC(=O)NCc2ccco2)cc1	1	0.8	41.4	-10.2	-0.7	0.6
Cc1ccccc1OCCNC(=O)CNC(=O)c1ccccc1O	0.6	-3.4	41.9	7.9	43.1	0.6
Oc1ccccc1-c1cc(-c2ccccc2Cl)[nH]n1	0.8	-2.5	44.6	74.5*	15.6	0.6
COc1cccc(/C=N/NC(=O)c2cc(C34CC5CC(CC(C5)C3)C4)[nH]n2)c1	0.6	-2.6	49.4	66.1*	42.6	0.5
O=C(Nc1nccs1)c1ccc(COc2ccc(F)cc2)o1	0.9	-4.6	9.9	-4.8	14.2	0.9
Cc1sc(NC(=O)c2ccccc2)c(C(=O)N2CCN(C)CC2)c1C	1	3.3	-3.4	3.7	-1.4	1
Cn1c(=O)oc2cc(S(=O)(=O)N3CCc4ccccc4C3)ccc21	0.5	-2.5	8.5	-14.0	51.5*	0.9
Nc1ncn(C23CC4CC(CC(C4)C2)C3)n1	1	-2.6	5.9	4.5	0.7	0.9
CC1(C)C(=O)Nc2ccccc2N1C(=O)COC(=O)c1ccc(Cl)c(S(=O)(=O)NCc2ccccc2)c1	0.8	-1.4	93.2*	-1.2	16.7	0.1
CCCSc1nc(N2CCOCC2)c2c(c1C#N)CCCC2	0.4	-9.5	92.9*	28.4	58.6*	0.1
Cc1ccc(S(=O)(=O)N2CC3CCCN3c3ccc(C(F)(F)F)cc32)cc1 (stereo unspecified)	0.5	-18.5	45.1	9.8	49.0	0.5
COC(=O)C1(C)Nc2ccccc2C(=O)N1c1ccccc1C (stereo unspecified)	0.6	-11.5	19.0	10.3	37.3	0.8
Clc1ccc(COn2nnc3ccccc32)c(Cl)c1	0.4	-2.0	7.8	25.7	64.3*	0.9
O=C1OC(OC2CCCCC2)(c2ccccc2)c2ccccc21 (stereo unspecified)	0.9	6.1	26.0	38.8*	8.8	0.7
Cc1ccc(NC(=O)COc2ccc(Br)cc2CO)cc1	0.3	14.7	56.4*	13.2	73.9*	0.4
O=c1cc(NC2CCCCC2)c2ccccc2o1	0.4	-1.6	52.8*	9.3	60.2*	0.5
O=[N+]([O-])c1ccc2nc(SCc3ccccc3Cl)sc2c1	0.7	6.0	11.9	12.0	26.4	0.9
CC1CCN(S(=O)(=O)c2ccc(C(=O)NCc3ccc4c(c3)OCO4)cc2)CC1	1.1	-3.0	3.0	-2.0	-7.4	1
Cc1ccc(CNC(=O)[C@@H]2CCC(=O)N2Cc2ccco2)cc1	0.7	5.7	3.9	6.4	32.5	1
COC(=O)c1ccccc1NC(=O)CN1CCOCC1	0.9	1.6	6.6	-0.8	13.7	0.9
SMILES	CYP2C19 activ	PostGolgi yeast	CYP2C9 inhib	PostGolgi ctrl	CYP2C19 inhib	CYP2C9 act
CSc1nc(Oc2ccc3ccccc3c2)c2sccc2n1	0.8	-5.8	87.0*	-0.3	19.7	0.1
Cc1cc(/C=N\NC(=O)CC(=O)NC2CCCCC2)c(C)n1-c1ccc(Cl)c(Cl)c1	1.1	-7.3	-7.5	10.0	-12.8	1.1
Cc1c(Br)c(=O)[nH]c(=O)n1COCc1ccccc1	0.9	3.0	7.6	-0.4	10.8	0.9
c1ccc(Cc2nnc3sc(-c4cccs4)nn23)cc1	0.4	15.5	54.8*	15.3	59.9*	0.5
CC(=O)CC(c1ccc([N+](=O)[O-])cc1)c1c(O)c2ccccc2oc1=O (stereo unspecified)	0.8	1.1	76.3*	11.1	15.0	0.2
Cc1ccc(-c2onc3ccc(C4(C)OCCO4)cc23)cc1	0.4	14.9	53.9*	15.1	59.9*	0.5
CN(CC(=O)Nc1ccccc1N1CCOCC1)S(=O)(=O)c1ccc(F)cc1	0.6	-4.7	11.3	31.1*	38.8	0.9
CCOc1ccc(-c2nc(N)nc(C)c2-c2ccc(OC)c(OC)c2)c(O)c1	1	5.0	5.0	16.2	3.7	0.9
CCC(C)NC(=O)CC(NS(=O)(=O)c1ccc(Cl)cc1)c1ccco1 (stereo unspecified)	0.3	14.9	20.1	3.6	75.0*	0.8
Cc1cc(=O)oc2c1c(C)nn2-c1ccc(C(=O)OC(C)C)cc1	0.9	nt	23.9	nt	13.6	0.8
CCN(CC)CCN(Cc1cc2cc(C)ccc2[nH]c1=O)C(=O)Nc1ccccc1OC	0.9	-3.5	8.2	-5.7	14.8	0.9
CCOC(=O)c1ccc(CNC(=O)c2cc(C(C)(C)C)oc2C)o1	0.1	4.6	76.4*	12.7	90.3*	0.2
CCc1nnc(NC(=O)c2c(O)c3cccc4c3n(c2=O)CC4)s1	1.1	nt	-1.6	nt	-5.0	1
CC(C)Cn1c(CN2C(=O)c3ccccc3C2=O)nc2ccccc2c1=O	0.9	-4.8	29.3	0.6	6.1	0.7
COc1ccc(OC)c(C2NC(=O)c3sc(=S)n(-c4ccccc4)c3N2)c1 (stereo unspecified)	0.4	6.8	61.6*	3.9	56.6*	0.4
O=C(CSc1nnnn1C1CCCCC1)NCc1ccco1	0.8	2.4	5.7	11.6	22.1	0.9
NC(=O)CCn1c(=O)oc2ccccc21	1.2	-9.5	-12.8	0.4	-15.2	1.1
Cc1nc(-n2nnc3ccccc32)c2c3c(sc2n1)CCCC3	0.5	2.5	59.4*	32.2*	54.8*	0.4
COc1ccc(S(=O)(=O)N(C)CC(=O)Nc2cccc(C(C)=O)c2)cc1C	0.5	15.9	-30.1	1.8	46.7	1.3
CCOc1ccc(-n2c(SCC(N)=O)nc3c(c2=O)SCC3)cc1	1.2	3.0	2.6	18.4	-19.7	1
CC1CCN(C(=O)CSc2nc3ccccc3[nH]2)CC1	0.3	0.5	24.7	1.9	73.6*	0.8
CC(=O)NCCc1ccc(S(=O)(=O)N2CCCC2)cc1	0.8	-4.2	8.2	-7.2	16.6	0.9
Nc1c(NC2CCCCC2)c2ccccc2oc1=O	0.7	2.7	16.8	12.9	35.0	0.8
COc1ccc(C(c2nnnn2CC2CCCO2)N2CCN(c3cccc(C)c3C)CC2)cc1 (stereo unspecified)	0.8	1.8	65.6*	6.7	21.1	0.3

Compound activity from PubChem.
